# Where “and” joins values, the source holds several entries; their conditions need not be identical. Equal values may be shown once. A number with no mark means an inactive call. Results filed as inconclusive are left out. Entries that show only a call come without a potency. Some structures have more than one record in an assay (separate samples or runs), and their calls can disagree. Calls of active or inactive are those of the source. Unless noted, the call rests on the fitted dose curve; in most records, active means well fitted curve in the direction sought with a large enough effect; inconclusive means small, poorly fitted or top-dose-only effect, or another doubt; inactive means no such curve, though single readings can be large; an effect the other way counts as inactive or inconclusive.
# Tests used:
# Hek293T = test: Primary qHTS to identify gynecologic anti-cancer compounds using libraries of approved drugs and bioactive compounds (AID 1345084); settings: Gynecologic cancer cell panel viability, ATPlite luminescence, 48 h, control line for the selectivity index; series mostly up to 57.5 µM; further: nearly all actives have a fitted effect of over 55% in size; further: potency means the concentration at half of the fitted maximal effect
# How it was run: (§1)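 Cells, 1,000 per well, were allowed to settle for 16 h at 37 C before compound addition. Five concentrations were tested for 48 h, and viability was read by ATPlite luminescence after 15 min at room temperature.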
# JEG-3 = test: as above; settings: Gynecologic cancer cell panel viability, ATPlite luminescence, 48 h; series mostly up to 57.5 µM
# How it was run: as §1
# OV90 = test: as above; settings: Gynecologic cancer cell panel viability, ATPlite luminescence, 48 h; series mostly up to 57.5 µM
# How it was run: as §1
# PA-1 = test: as above; settings: Gynecologic cancer cell panel viability, ATPlite luminescence, 48 h; series mostly up to 57.5 µM
# How it was run: as §1
# SKOV3 = test: as above; settings: Gynecologic cancer cell panel viability, ATPlite luminescence, 48 h; series mostly up to 57.5 µM
# How it was run: as §1
# Tov-21-G = test: as above; settings: Gynecologic cancer cell panel viability, ATPlite luminescence, 48 h; series mostly up to 57.5 µM
# How it was run: as §1
# Tov112D = test: as above; settings: Gynecologic cancer cell panel viability, ATPlite luminescence, 48 h; series mostly up to 57.5 µM
# How it was run: as §1
# [1] = Drug repurposing screens with cells derived from glioblastoma tumor samples (AID 1345199); settings: GBM patient neurospheres viability, ATP luminescence, 48 h; further: nearly all actives have a fitted effect of over 40% in size; further: potency means the concentration at half of the fitted maximal effect
# How it was run: (§2)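 Four patient lines of CD133+ GBM neurospheres were screened at several concentrations; hits were retested in those lines plus three slower-growing GBM lines, using 48-hour treatment and ATP-based viability.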
# astro = test: as above; settings: viability, ATP luminescence, 48 h; series mostly up to 45.9 µM
# How it was run: as §2
# [2] = qHTS assay for small molecule activators of the human pregnane X receptor (PXR) signaling pathway (AID 720659; call rule not given here)
# [3] = at 45.9 µM (top of the series), tumour line B
# [4] = at 45.9 µM (top of the series), tumour line D
# [5] = at 46 µM (top of the series), tumour line A
# [6] = at 46.1 µM (top of the series), tumour line C
# [7] = at 20 µM (top of the series), tumour line C
# [8] = at 21.2 µM (top of the series), tumour line B
# [9] = at 21.2 µM (top of the series), tumour line D
# [10] = at 21.3 µM (top of the series), tumour line A
smiles,measurement,setting,value
O=c1cc[nH]c(=O)[nH]1,Potency,Hek293T,inactive
same,Potency,JEG-3,inactive
same,Potency,OV90,inactive
same,Potency,PA-1,inactive
same,Potency,SKOV3,inactive
same,Potency,Tov-21-G,inactive
same,Potency,Tov112D,inactive
same,"activity, negative = cell killing",[1]; [3],-1.25%
same,"activity, negative = cell killing",[1]; [4],-13.5%
same,"activity, negative = cell killing",[1]; [5],-25.6%
same,"activity, negative = cell killing",[1]; [6],-13%
same,Potency,astro,inactive
CC1=C(CC(=O)O)c2cc(F)ccc2/C1=C\c1ccc(S(C)(=O)=O)cc1,Potency,Hek293T,inactive
same,Potency,JEG-3,inactive
same,Potency,OV90,inactive
same,Potency,PA-1,inactive
same,Potency,SKOV3,inactive
same,Potency,Tov-21-G,inactive
same,Potency,Tov112D,inactive
same,"activity, negative = cell killing",[1]; [3],-11.4%
same,"activity, negative = cell killing",[1]; [4],-18.4%
same,"activity, negative = cell killing",[1]; [5],-33%
same,"activity, negative = cell killing",[1]; [6],4.54%
same,Potency,astro,inactive
C[C@H](N)[C@H](O)c1cccc(O)c1,Potency,Hek293T,inactive
same,Potency,JEG-3,inactive
same,Potency,OV90,inactive
same,Potency,PA-1,inactive
same,Potency,SKOV3,inactive
same,Potency,Tov-21-G,inactive
same,Potency,Tov112D,inactive
same,"activity, negative = cell killing",[1]; [7],-4.02%
same,"activity, negative = cell killing",[1]; [8],-13%
same,"activity, negative = cell killing",[1]; [9],-3.31%
same,"activity, negative = cell killing",[1]; [10],-12.7%
same,Potency,astro,inactive
CN(C)CC[C@@H](c1ccc(Cl)cc1)c1ccccn1,Potency,Hek293T,inactive
same,Potency,JEG-3,inactive
same,Potency,OV90,inactive
same,Potency,PA-1,inactive
same,Potency,SKOV3,inactive
same,Potency,Tov-21-G,inactive
same,Potency,Tov112D,inactive
same,"activity, negative = cell killing",[1]; [3],-9.08%
same,"activity, negative = cell killing",[1]; [4],-26.8%
same,"activity, negative = cell killing",[1]; [6],-11.4%
same,Potency,[1]; tumour line A,14.1 µM (active)
same,Potency,astro,inactive
Cc1cccc(C)c1NC(=O)CN(CC(=O)O)CC(=O)O,Potency,Hek293T,inactive
same,Potency,JEG-3,inactive
same,Potency,OV90,inactive
same,Potency,PA-1,inactive
same,Potency,SKOV3,inactive
same,Potency,Tov-21-G,inactive
same,Potency,Tov112D,inactive
same,"activity, negative = cell killing",[1]; [3],1.75%
same,"activity, negative = cell killing",[1]; [4],-3.71%
same,"activity, negative = cell killing",[1]; [5],-11.4%
same,"activity, negative = cell killing",[1]; [6],-3.39%
same,Potency,astro,inactive
CC1=C(/C=C/C(C)=C/C=C/C(C)=C/C(=O)O)C(C)(C)CCC1,Potency,Hek293T,inactive
same,Potency,JEG-3,inactive
same,Potency,OV90,inactive
same,Potency,PA-1,inactive
same,Potency,SKOV3,inactive
same,Potency,Tov-21-G,inactive
same,Potency,Tov112D,inactive
same,"activity, negative = cell killing",[1]; [3],-21.7%
same,"activity, negative = cell killing",[1]; [4],-18.7%
same,"activity, negative = cell killing",[1]; [6],-15.9%
COc1cc(C(=O)N2CCOCC2)cc(OC)c1OC,Potency,Hek293T,inactive
same,Potency,JEG-3,inactive
same,Potency,OV90,inactive
same,Potency,PA-1,inactive
same,Potency,SKOV3,inactive
same,Potency,Tov-21-G,inactive
same,Potency,Tov112D,inactive
same,"activity, negative = cell killing",[1]; [3],8.47% and -7.54%
same,"activity, negative = cell killing",[1]; [4],3.68% and -23%
same,"activity, negative = cell killing",[1]; [5],-14.2%
same,"activity, negative = cell killing",[1]; [6],-7.33% and -2.64%
same,Potency,astro,inactive
C[C@@H](O)[C@H](N)C(=O)O,Potency,Hek293T,inactive
same,Potency,JEG-3,inactive
same,Potency,OV90,inactive
same,Potency,PA-1,inactive
same,Potency,SKOV3,inactive
same,Potency,Tov-21-G,inactive
same,Potency,Tov112D,inactive
same,"activity, negative = cell killing",[1]; [3],-15.7%
same,"activity, negative = cell killing",[1]; [4],-16.8%
same,"activity, negative = cell killing",[1]; [5],-29.7%
same,"activity, negative = cell killing",[1]; [6],2.15%
same,Potency,astro,inactive
C[C@@H]1CN(c2c(F)c(F)c3c(=O)c(C(=O)O)cn(C4CC4)c3c2F)C[C@H](C)N1,Potency,Hek293T,inactive
same,Potency,JEG-3,inactive
same,Potency,OV90,inactive
same,Potency,PA-1,inactive
same,Potency,SKOV3,inactive
same,Potency,Tov-21-G,inactive
same,Potency,Tov112D,inactive
same,"activity, negative = cell killing",[1]; [3],-1.06%
same,"activity, negative = cell killing",[1]; [4],-13.8%
same,"activity, negative = cell killing",[1]; [5],-28.8%
same,"activity, negative = cell killing",[1]; [6],26.5%
same,Potency,astro,inactive
Cc1ccc2nc(N)[nH]c(=O)c2c1Sc1ccncc1,Potency,Hek293T,inactive
same,Potency,JEG-3,6.31 µM (active)
same,Potency,OV90,inactive
same,Potency,PA-1,inactive
same,Potency,SKOV3,inactive
same,Potency,Tov-21-G,inactive
same,Potency,Tov112D,3.55 µM (active)
same,"activity, negative = cell killing",[1]; [4],-18.7%
same,"activity, negative = cell killing",[1]; [6],-42.8%
same,Potency,[1]; tumour line A,7.08 µM (active)
C=CCn1c(=O)n([C@@H]2O[C@H](CO)[C@@H](O)[C@H]2O)c2nc(N)[nH]c(=O)c21,Potency,Hek293T,inactive
same,Potency,JEG-3,inactive
same,Potency,OV90,inactive
same,Potency,PA-1,inactive
same,Potency,SKOV3,inactive
same,Potency,Tov-21-G,inactive
same,Potency,Tov112D,inactive
same,"activity, negative = cell killing",[1]; [3],-4.36%
same,"activity, negative = cell killing",[1]; [4],2.91%
same,"activity, negative = cell killing",[1]; [5],-17.2%
same,"activity, negative = cell killing",[1]; [6],-7.78%
same,Potency,astro,inactive
COc1ccccc1O,Potency,Hek293T,inactive
same,Potency,JEG-3,inactive
same,Potency,OV90,inactive
same,Potency,PA-1,inactive
same,Potency,SKOV3,inactive
same,Potency,Tov-21-G,inactive
same,Potency,Tov112D,inactive
same,"activity, negative = cell killing",[1]; [3],-3.97%
same,"activity, negative = cell killing",[1]; [4],4.42%
same,"activity, negative = cell killing",[1]; [5],-31.4%
same,"activity, negative = cell killing",[1]; [6],30.9%
same,"activity, negative = cell killing","[1]; at 91.6 µM (top of the series), tumour line B",-1.8%
same,"activity, negative = cell killing","[1]; at 91.6 µM (top of the series), tumour line D",-26.1%
same,"activity, negative = cell killing","[1]; at 99.2 µM (top of the series), tumour line C",-15%
same,Potency,astro,inactive
same,outcome,[2],inactive
O=C1OC(OC(=O)c2cccnc2Nc2cccc(C(F)(F)F)c2)c2ccccc21 (stereo unspecified),Potency,Hek293T,inactive
same,Potency,JEG-3,inactive
same,Potency,OV90,inactive
same,Potency,PA-1,inactive
same,Potency,SKOV3,inactive
same,Potency,Tov-21-G,inactive
same,Potency,Tov112D,inactive
same,"activity, negative = cell killing",[1]; [3],-18.8%
same,"activity, negative = cell killing",[1]; [4],3.71%
C[C@]12CC[C@@H]3c4ccc(O)cc4CC[C@H]3[C@@H]1CC[C@@H]2OC(=O)CCC1CCCC1,Potency,Hek293T,inactive
same,Potency,JEG-3,inactive
same,Potency,OV90,inactive
same,Potency,PA-1,inactive
same,Potency,SKOV3,inactive
same,Potency,Tov-21-G,inactive
same,Potency,Tov112D,inactive
same,"activity, negative = cell killing",[1]; [6],-26.4% and -9.85%
same,Potency,[1]; tumour line A,7.94 µM (active) and 22.4 µM (active)
same,Potency,[1]; tumour line B,35.5 µM (active)
same,Potency,[1]; tumour line D,35.5 µM (active) and 20 µM (active)
Cn1cc[nH]c1=S,Potency,Hek293T,inactive
same,Potency,JEG-3,inactive
same,Potency,OV90,inactive
same,Potency,PA-1,inactive
same,Potency,SKOV3,inactive
same,Potency,Tov-21-G,inactive
same,Potency,Tov112D,inactive
same,"activity, negative = cell killing",[1]; [7],3.07%
same,"activity, negative = cell killing",[1]; [8],-12.9%
same,"activity, negative = cell killing",[1]; [9],-12.3%
same,"activity, negative = cell killing",[1]; [10],-28.7%
same,Potency,astro,inactive

# — PubChem BioAssay (NCATS)
